Measured values taken from the supplement of paper PMC13380429.
Unmarked numbers belong to inactive results.

Test system: Vero E6 infected with SARS-CoV-2
Experiment: inhibition of SARS-CoV-2 cytopathic effect; higher = more antiviral protection, active = above 15
Conditions: 48 h

| SMILES | inhibition of SARS-CoV-2 cytopathic effect (1 nM) [%] | inhibition of SARS-CoV-2 cytopathic effect (8.33 nM) [%] | inhibition of SARS-CoV-2 cytopathic effect (100 nM) | inhibition of SARS-CoV-2 cytopathic effect (833.33 nM) | inhibition of SARS-CoV-2 cytopathic effect (10000 nM) |
| --- | --- | --- | --- | --- | --- |
| Cc1ccc(NC(=O)C(C)C)cc1C1CCN(Cc2ccc(Oc3ccc(F)c(F)c3)cc2)CC1 | -0.1 | -1.41 | -2.07% | -4.89% | -10.5% |
| O=c1[nH]c(=O)c2ccccc2o1 [carsalam] | -1.46 | 0.95 | 4.79% | 0.99% | 4.32% |
| O=C1Cc2cc(CCN3CCN(c4nsc5ccccc45)CC3)c(Cl)cc2N1 [ziprasidone] | -0.08 | -2.01 | -0.35% | 0.78% | -2.66% |
| CN1CC(=O)N=C1NC(=O)Nc1cccc(Cl)c1 [fenobam] | 0.79 | 2.12 | 0.63% | 1.08% | -0.64% |
| O=C(CCCN1CCC(n2c(=O)[nH]c3ccccc32)CC1)c1ccc(F)cc1 [benperidol] | 0.17 | -0.44 | -0.77% | 2.15% | -4.28% |
| O=c1cc(N2CCOCC2)oc2c(-c3ccccc3)cccc12 | -0.31 | 1.39 | 0.59% | -1.92% | -5.7% |
| O=c1c2ccccc2[se]n1-c1ccccc1 [Ebselen] | 2.29 | 0.73 | 0.59% | 1.45% | 1.28% |
| CCn1c2ccccc2c2cc(Nc3ccnc(NCCCN4CCOCC4)n3)ccc21 | -2.13 | -1.13 | 0.05% | -0.2% | 69.3% (active) |
| CCC[C@H]1C(=O)N2C(N(C)C)=Nc3ccc(C)cc3N2C1=O [azapropazone] | -0.8 | -0.4 | -0.47% | -0.49% | -3.61% |
| CO[C@@]1(NC(=O)C(C(=O)O)c2ccc(O)cc2)C(=O)N2C(C(=O)O)=C(CSc3nnnn3C)CO[C@@H]21 (stereo not given in full) [moxalactam] | 1.45 | -1.13 | -0.85% | -1.15% | 1.01% |
| CC(=O)NC1N=C(c2ccccc2)c2ccccc2NC1=O (stereo not given) | 0.39 | 1.87 | -0.74% | 0.99% | -0.69% |
| Cc1cc2nc3c(=O)[nH]c(=O)nc-3n(C[C@H](O)[C@H](O)[C@H](O)CO)c2cc1C [riboflavin] | -3.6 | -1.59 | -1.7% | 0.03% | 0.32% |
| CC(C)NCC(O)COc1ccc(COCCOC(C)C)cc1 (stereo not given) [bisoprolol] | -5.27 | -2.6 | -2.42% | -3.57% | -3.25% |
| Cc1cc(CN)cc(C)c1NC(=O)c1ccc(-c2cc(Cl)ccc2Cl)o1 | -1.09 | 1.98 | 3.29% | -1.5% | 66.2% (active) |
| CCCc1nc2c(C)cc(-c3nc4ccccc4n3C)cc2n1Cc1ccc(-c2ccccc2C(=O)O)cc1 [telmisartan] | -1.56 | -2.17 | -4.81% | 2.3% | 1.33% |
| CCc1c2c(nc3ccc(O)cc13)-c1cc3c(c(=O)n1C2)COC(=O)[C@]3(O)CC | 1.57 | 0.05 | -1.96% | -6.66% | -16.9% |
| NC(=O)c1ccc(F)c2c1C[C@@H](N(C1CCC1)C1CCC1)CO2 [robalzotan] | -1.71 | 2.76 | 1.8% | 0.98% | 3.7% |
| CN(C)CCOC1=Cc2ccccc2Sc2ccc(Cl)cc21 [zotepine] | 3.4 | 2.96 | 4.34% | 0.16% | -3.52% |
| CC(=O)/N=c1/sc(S(N)(=O)=O)nn1C [methazolamide] | 2.05 | 1.62 | -1.26% | -0.76% | 1.82% |
| CN1CC[C@@H]2CN3CCc4cccc(c43)[C@@H]2C1 | -3.24 | -0.59 | 1.77% | -0.07% | 1.24% |
| O=C(Nc1cc(Cl)cc(Cl)c1O)c1c(O)c(Cl)cc(Cl)c1Cl [oxyclozanide] | -1.81 | -0.46 | 0.71% | -1.33% | -1.62% |

| SMILES | inhibition of SARS-CoV-2 cytopathic effect (1 nM) [%] | inhibition of SARS-CoV-2 cytopathic effect (8.33 nM) [%] | inhibition of SARS-CoV-2 cytopathic effect (100 nM) | inhibition of SARS-CoV-2 cytopathic effect (833.33 nM) | inhibition of SARS-CoV-2 cytopathic effect (10000 nM) |
| --- | --- | --- | --- | --- | --- |
| CCC(=O)N[C@@H]1Cc2ccccc2[C@H](c2ccccc2)C1 | 1.13 | 2.8 | 2.79% | 3.72% | 2.13% |
| CCS(=O)(=O)N1CC(CC#N)(n2cc(-c3ncnc4[nH]ccc34)cn2)C1 [baricitinib] | 3.34 | -0.51 | -1.28% | 0.06% | -2.55% |
| NCCS(=O)(=O)O [taurine] | -2.1 | -0.91 | -1.56% | 0.1% | -0.28% |
| CNC(=O)c1c(I)c(C(=O)NCC(=O)Nc2c(I)c(C(=O)O)c(I)c(C(=O)NCCO)c2I)c(I)c(N(C)C(C)=O)c1I [ioxaglic-acid] | 1.6 | 1.46 | 1.47% | 0.75% | 0.41% |
| CCCCNC(=O)[C@@H]1Cc2ccccc2N1C(=O)[C@@H](N)CC [butabindide] | 1.64 | 1.33 | -3.07% | 1.68% | 2.75% |
| Cc1ncc(Cl)cc1NCc1ccc(C(=O)N[C@@H](CC2CCCC2)C(=O)NC2CC2)s1 | 2.43 | 0.35 | -0.53% | -0.57% | -2.59% |
| CCCNCCc1ccc(NS(=O)(=O)c2ccc(OC(F)(F)F)cc2)cc1 | 2.87 | 3.37 | -0.23% | 1.93% | -4.37% |
| NC(=O)N1c2ccccc2CC(O)c2ccccc21 (stereo not given) [licarbazepine] | -1.75 | 1.29 | -0.88% | -6.25% | 0.95% |
| c1ccc(C2CN3CCSC3=N2)cc1 (stereo not given) [tetramisole] | 0.71 | 1.55 | 0.335% | 6.51% | 2.84% |
| COc1ccc(Nc2ncnc3ccc(OC)cc23)cc1 | 4.07 | 6.4 | 6.26% | 1.4% | -3.12% |
| [N-]=[N+]=N[C@]1(CO)O[C@@H](n2ccc(N)nc2=O)[C@H](O)[C@@H]1O | -1.63 | 0.795 | 0.87% | 1.03% | -0.005% |
| N#Cc1ncccn1 [2-cyanopyrimidine] | 4.29 | 5.63 | 4.71% | 6.33% | 4.34% |
| CC(C)(C)C(=O)OCOC(=O)[C@@H]1N2C(=O)[C@@H](/N=C/N3CCCCCC3)[C@H]2SC1(C)C [pivmecillinam] | 1.02 | 0.8 | -0.38% | -0.99% | 0.82% |
| Cc1cccc(/C=N/Nc2cc(N3CCOCC3)nc(OCCc3ccccn3)n2)c1 | 0.81 | 1.56 | 26.8% (active) | 20.4% (active) | 19.1% (active) |
| COc1cc2c(cc1OC)-c1cc3ccc(OC)c(OC)c3c[n+]1CC2 [palmatine-chloride] | -2.25 | 0.72 | -0.15% | -2.8% | 2.04% |
| COc1cc(C)[nH]c(=O)c1CNC(=O)c1c(C)n([C@H](C)C2CCOCC2)c2ccccc12 | -1.12 | -1.57 | 0.4% | -4.34% | -4.06% |
| CS(=O)(=O)OC[C@H](O)[C@@H](O)COS(C)(=O)=O [treosulfan] | 0.41 | 0.48 | -0.46% | 0.71% | 1.56% |
| CC[C@H]1CN2CCc3cc(OC)c(OC)cc3[C@@H]2C[C@@H]1C[C@H]1NCCc2cc(OC)c(OC)cc21 [emetine] | 1.59 | 2.17 | 36.2% (active) | 11.6% | -11.1% |
| N=C(N)Nc1ccc(Cl)cc1 [4-chlorophenylguanidine] | 0.9 | 1.22 | 0.63% | -0.99% | 0.95% |
| COc1ccc(-c2cc(C(F)F)nn2-c2ccc(S(N)(=O)=O)cc2)cc1F [deracoxib] | 2.3 | -0.35 | 3.5% | 2.29% | 2.18% |
